# In PubChem BioAssay (NCI):
# About 83,000 compounds went through this panel and 20% of them were active in at least one assay; those are over-represented in the sample as a whole.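 Results are percent growth after 48 hours of single-concentration exposure. 100 means growth as in untreated cells, lower positive values show inhibition; negative values down to -100 show cell death.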 A number with no mark means an inactive call. Activity calls are given as the source filed them. Rule for the calls: active = growth percent below 10; inactive = the rest.
# System: MDA-MB-468 breast
# Experiment: NCI-60 one-dose screen, 48 h (100 = growth as untreated, 0 = no growth, -100 = all killed)
# Conditions: 10 µM unless noted
row,SMILES,growth
1,CC1CC(C(C)(C)C)C(=O)C(C(C)(C)C)C1 (stereo not given),99.8%
2,COc1cc2nc(Cl)nc(Nc3cccc(C4=Nc5c(N)nc(N)nc5NC(c5ccc6c(c5)OCO6)C4)c3)c2cc1OC (stereo not given),81.7%
3,COc1cc(/C=C\c2cc(/C=C\c3ccc(O)c(OC)c3)n(C(=O)Nc3ccc(C(F)(F)F)cc3)n2)ccc1O,43.8%
4,N=S(=O)(NC(=O)c1ccc(Cl)cc1Cl)c1ccc(Br)s1 (stereo not given),92.8%
5,COc1cc(CNCCN2C(=O)c3ccc4c5c(ccc(c35)C2=O)C(=O)N(CCNCc2cc(OC)c(OC)c(OC)c2)C4=O)cc(OC)c1OC,-91.6% (active)
